FLuc inh: blocks Photinus pyralis firefly luciferase activity; AID 411; P08659; Potency, µM (highest dose often 57.1 µM), for inactives: at the highest dose activity change, negative = inhibition, most hits filed as inhibitors; 2.2% of 72,000 active; purified firefly luciferase, luminescence, 8 min; further: on the % scale 0 is the no-effect control and ±100 the full control effect; nearly all actives have a fitted effect of over 40% in size
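Here, luciferase activity is measured as luminescence following an 8 min room-temperature reaction at 10 uM ATP, pH 7.2. Every library sample is titrated.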
HEK293 cAMP cs: raises cAMP in parental HEK293 cells, TSHR agonist counter-screen; parental HEK293 CNG cAMP sensor, membrane potential fluorescence; Potency, µM (doses to about 57.1 µM), without a hit: at the top dose activation, actives largely listed as activators; 2.5% of 73,000 active; AID 938; further: % of control where 0% means no effect; nearly all actives have a fitted effect of over 55% in size
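Counterscreen for endogenous-receptor signalling: CNG-channel HEK 293 cells report cAMP rise by membrane depolarization. After 60 min dye equilibration with 100 uM RO 20-1724, compounds incubated 30 min before bottom-read fluorescence at 590 nm.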
PK Bst: modulators of Bacillus stearothermophilus pyruvate kinase. Potency, µM. purified pyruvate kinase, luminescence ATP production; ribose 5-phosphate activator present at AC10. 1.2% of 51,000 active; in the data active means potency below about 11 µM; inconclusive means mostly about 12 µM to 25 µM;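 the screen sought inhibitors and activators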;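 further: scaled between full activation by ribose 5 phosphate and full inhibition by luteolin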
ALOX15 inhib: blocks human 15-lipoxygenase activity | purified 15hLO-1, xylenol orange hydroperoxide absorbance | P16050 | Potency, µM (series often up to 57.1 µM), inactives show at the highest dose activity change, negative = inhibition, actives largely listed as inhibitors | 1.4% of 74,000 active; further: on the % scale 0 is the no-effect control and ±100 the full control effect; nearly all actives have a fitted effect of over 55% in size
Target sequence (P16050 whole entry, looked up): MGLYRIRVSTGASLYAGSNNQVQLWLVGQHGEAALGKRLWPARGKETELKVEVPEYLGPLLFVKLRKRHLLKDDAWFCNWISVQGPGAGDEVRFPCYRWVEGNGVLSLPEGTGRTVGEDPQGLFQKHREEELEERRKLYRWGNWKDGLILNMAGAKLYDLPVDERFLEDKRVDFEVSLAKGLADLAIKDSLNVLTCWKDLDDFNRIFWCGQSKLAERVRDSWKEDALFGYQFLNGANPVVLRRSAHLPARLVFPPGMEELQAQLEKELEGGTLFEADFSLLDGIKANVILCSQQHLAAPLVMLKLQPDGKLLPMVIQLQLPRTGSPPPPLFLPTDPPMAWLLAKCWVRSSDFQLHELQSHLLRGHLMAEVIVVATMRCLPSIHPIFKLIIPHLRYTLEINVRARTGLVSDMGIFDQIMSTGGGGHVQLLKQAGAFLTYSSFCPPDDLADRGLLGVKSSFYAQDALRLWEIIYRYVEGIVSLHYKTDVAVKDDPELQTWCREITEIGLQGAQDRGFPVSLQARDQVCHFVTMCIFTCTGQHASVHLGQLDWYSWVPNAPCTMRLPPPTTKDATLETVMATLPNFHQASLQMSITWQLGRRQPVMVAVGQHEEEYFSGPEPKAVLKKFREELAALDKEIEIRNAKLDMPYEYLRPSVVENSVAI
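Readout: Fe(III)-xylenol orange absorbance, 573-to-405 nm ratio as reaction progress. Enzyme 40 nM purified human 15hLO-1, substrate 50 uM arachidonic acid, 6 min RT after 15 min compound preincubation; Hepes pH 7.5 buffer with Triton X-100.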
TSHR agonist: activates the human thyroid stimulating hormone receptor | P16473 | HEK293-CNG-TSHR cells (CNG channel as cAMP sensor), membrane potential dye, cAMP | 0.48% of 73,000 active | Potency, µM (series often up to 57.1 µM), for inactives: at the highest dose activation, most hits filed as activators; active means well fitted activation curve with a large enough effect in the main read-out, with a control signal flat, not every such curve was filed as active; inconclusive means small, poorly fitted or top-dose-only effect, or a change in a side signal; inactive means no such curve, though single readings can be large or run the other way; % of control where 0% means no effect;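 further: the control signal comes from parental cells without the receptor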
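cAMP rise detected as CNG-channel membrane depolarization by fluorescent dye (emission 590 nm), 30 min after compound, following 60 min dye loading containing 100 uM RO 20-1724 at room temperature. Cells: TSHR/CNG HEK 293, with parental CNG HEK 293 as control.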
Tau fil binding: tau filament binding. P10636. recombinant tau filaments, thioflavin S fluorescence, 15 h; filaments grown with octadecylsulfate alongside compound. Potency, µM (highest dose often 57.1 µM), for the others: at the highest dose activity change, negative = inhibition. 2% of 71,000 active;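 further: on the % scale 0 is the no-effect control and ±100 the full control effect; actives lower thioflavin S fluorescence by blocking filaments or displacing dye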
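Quantitative HTS: thioflavine S signal from ODS-induced tau filaments, excited at 450 nm, emission 510 nm. Conditions: 1 uM tau, 30 uM ODS, 15 h at 37 C, pH 7.4.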
An asterisk follows results filed as active; i = inactive; ? = inconclusive; / = no result given; ! = a repeat was not active; [ ] = dose if it differs, or a comment. Hits are enriched below; roughly 7.8% of the tested compounds scored in any of these assays. Unless noted, the call rests on the fitted dose curve; in most records, active means well fitted curve in the direction sought with a large enough effect; inconclusive means small, poorly fitted or top-dose-only effect, or another doubt; inactive means no such curve, though single readings can be large; an effect the other way counts as inactive or inconclusive. Potency means the concentration at half of the fitted maximal effect.

SMILES	FLuc inh	HEK293 cAMP cs	PK Bst	ALOX15 inhib	TSHR agonist	Tau fil binding
Cc1cc(NC(=O)c2ccccc2F)n(-c2nc3ccccc3[nH]2)n1	-1%	18%	>57	1%	24%	-2%
Cc1c2cnccc2c(C)c2c1c1ccccc1n2CCOC(=O)c1ccccc1	1%[11.4 µM]	11%[11.4 µM]	/	8%[11.4 µM]	8%[11.4 µM]	15%[11.4 µM]
O=C(NCCc1ccc2c(c1)OCO2)C1CCN(S(=O)(=O)c2ccc(Cl)cc2)CC1	4%	13µM*	>57	0%	?	-11%
CCc1nnc(NC(=O)CSc2nc3c(cc2C#N)CCC3)s1	3.2µM*	6%	/	9%	-9%	10%
Cc1nc2ccc(NC(=O)Cc3cccs3)cc2s1	25µM*	?	/	-15%	?	-14%
Cc1cc(C(=O)CN2C(=O)NC3(CCCc4ccccc43)C2=O)c(C)n1Cc1cccs1 (stereo not drawn)	13µM*	5%	/	-5%	-2%	53%
COc1cc(OC)cc(C(=O)Nc2cccc(N3CCCC3)c2)c1	-1%	-8%	>57	?	-30%	10µM*
CCOC(=O)c1c(NC(=O)c2noc3c2CCCC3)sc(C)c1C	1%	16%	>57	?	3%	6%
CNCC[C@@H](Oc1ccccc1C)c1ccccc1	0%	32µM*	/	-18%[25.6 µM]	?	?
C=Cc1ccccn1	/	-10%	/	-5%	6%	-7%
CSc1ccc(NC(=O)Nc2cc(C)ccn2)cc1	2.5µM*	-3%[11.4 µM]	/	6%[11.4 µM]	-1%[11.4 µM]	-2%[11.4 µM]
CCOc1ccc2nc(NS(C)(=O)=O)sc2c1	-15%	9%	/	-12%	22%	16µM*
c1ccc(-c2nc3cc(Oc4ccc5oc(-c6ccccn6)nc5c4)ccc3o2)nc1	-7%	6%	>57	15%	6%	1%
C(=N\c1nc2ccccc2[nH]1)/c1cccs1	7.9µM*	0%	/	?	2%	7%
O=C(c1ccco1)N1CCC2(CCCN(c3ncccn3)C2)CC1	1%[11.4 µM]	7%	/	-2%	-1%	0%
Cn1c(-c2cccc(Br)c2)cnc1NCc1cccnc1	0%	-2%	>57	16%	8%	13%
CCCc1nc2sc3ccccc3c(=O)c2c(=O)n1Cc1ccco1	1%	?	/	-19%	?	16µM*
CC(C)Cc1cc(C(=O)Nc2sc3c(c2C#N)CCCC3)no1	1%	19%	/	-11%	/	15%
CCOc1ccc(-c2cc(C(=O)NCCCN3CCN(CC)CC3)c3ccccc3n2)cc1	13µM*	23%	10*	-8%	15%	10%
CCCn1c(=N)c(C(=O)NCc2ccc3c(c2)OCO3)cc2c(=O)n3cccc(C)c3nc21	4%	-100%	/	-13%	?	1.6µM*
O=C(Nc1ccc(N2CCOCC2)c(F)c1)c1ccncc1	-6%	-4%	>57	2%	2%	-12%
CCn1c2c(c3cc(Cl)ccc31)CCCC2=O	1%	7%	/	-26%	9%	7%
CCCOc1nc2c(c(=O)n(C)c(=O)n2C)n1Cc1cccc2ccccc12	1%	32µM*	>57	-29%	?	140%
COc1cccc(-c2cc(C(=O)Nn3cnnc3)c3ccccc3n2)c1	3.2µM*	12%	/	-3%	-7%	7%
Cc1cccc(CNc2nc(-c3ccoc3)nc3ccccc23)c1	1%[2.29 µM]	?	/	-12%	?	16µM*
SMILES	FLuc inh	HEK293 cAMP cs	PK Bst	ALOX15 inhib	TSHR agonist	Tau fil binding
CC(=O)NCCN=C(C)c1sc2ccccc2c1O	-23%	12%	>11	?	/	5%
COc1cccc(-c2cc(C(=O)NC3CCCC3)no2)c1	16µM*	?	i	5%	?	0%
O=C(/C=C/c1ccc(O)c(O)c1)OCCc1ccccc1	/	/	/	0.5µM*	/	/
Cc1ccc(N(C(=O)Cn2nnc(-c3ccc(C)o3)n2)C(C(=O)NC2CCCC2)c2ccco2)cc1 (stereo not drawn)	-1%	25%	>57	14%	16%	-1%
C[C@@H]1O[C@@H](O)[C@@H](O)[C@H](O)[C@H]1O	1%[11.4 µM]	-2%[11.4 µM]	/	-1%[11.4 µM]	-4%[11.4 µM]	8%[11.4 µM]
C=CCOc1ccccc1/C=N/O	-14%	25µM*	>57	-26%	?	-3%
CCC1Oc2ccc(C)cc2N(CC(=O)NCc2cccc(OC)c2)C1=O (stereo not drawn)	-1%	13µM*	>57	-4%	?	9%
c1coc(-c2nnc3sc(Cc4cccs4)nn23)c1	1%[25.5 µM]	/	>11	/	/	/
O=C(Nc1ccccc1N1CCN(c2ccc(F)cc2)CC1)C1CCCCC1	4%	3.2µM*	>57	-9%	?	-6%
Nc1ncn([C@@H]2O[C@@H](CO)[C@@H](O)[C@H]2O)c(=O)n1	0%	-3%	/	/	1%	-9%
CC(C)CN1CC2(CCN(C(=O)c3csnn3)CC2)C1	0%[11.4 µM]	14%	/	13%	9%	-5%
O=S(=O)(NCCNC/C=C\c1ccc(Br)cc1)c1cccc2cnccc12	1%	17%	/	-16%	-37%	-7%
Cc1[nH]n(-c2ccccc2)c(=O)c1-c1ccccc1	0%	6%	/	4µM*	1%	-4%
CCCSc1nnc2n(C)c(=O)c3c4c(sc3n12)CCC4	-1%[25.5 µM]	/	4.7*	/	/	/
CN(C)/C=N/c1sc2c(c1C#N)CCC2	-4%	-7%	>57	?	-3%	9%
Nc1ccc(O)cc1	/	3%	/	?	-15%	16µM*
CCN1CCN(C(=O)C2CCN(C(=O)c3cc4sccc4n3CC)CC2)CC1	1%	9%	/	-3%	6%	-9%
CCCCCC[C@@H]([C@@H](C)O)n1cnc2c(N)ncnc21	4%	-2%	/	13µM*	14%	?
Cc1ccc(Cn2c(-c3nonc3N)nc3ccccc32)cc1	0%	32µM*	>57	-11%	?	45%
COc1ccc(C2c3c(-c4cc(Cl)c(C)cc4O)n[nH]c3C(=O)N2Cc2cccnc2)cc1OC (stereo not drawn)	1%	9%	>57	-16%	7.9µM*	131%
O=C1[C@@H]2[C@@H]3C=C[C@H]([C@@H]2C(=O)N1CN1CCSCC1)[C@@H]1[C@@H]2C(=O)N(CN4CCSCC4)C(=O)[C@@H]2[C@H]31	2%[11.4 µM]	3%[11.4 µM]	/	3%[11.4 µM]	-3%[11.4 µM]	3%[11.4 µM]
C=CCn1c(=O)/c(=C/c2ccc(C)o2)s/c1=C(/C#N)C(=O)c1ccccc1	-5%	-16%	>57	16µM*	-8%	46%
O=C(CCC1CCCCC1)N1CCN(Cc2ccc3c(c2)OCO3)CC1	-2%	?	>57	3%	?	5%
C=CCSc1nc2c(cc1C#N)CCC2	-4%	?	>57	-6%	?	6%

Bioassay records deposited in PubChem BioAssay by National Center for Advancing Translational Sciences (NCATS).
